Sampled rows, rich in hits. Any-hit rate of the full collection: about 19%.
IL-1B inflam inh: qHTS for Inhibitors of Inflammasome Signaling: IL-1-beta AlphaLISA Primary Screen; activity change, % at 57.5 µM; THP-1 LPS/ATP IL-1B secretion, AlphaLISA, 16 h; active compounds read low; hit rate 4.7% among 360,000; in the data active = activity change below about -50%; inconclusive = mostly about -30% to -49%
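THP-1 cells pretreated 1 hr with compounds (up to 57.5 uM final), then stimulated with LPS (250 ng/mL final) plus ATP (1.25 mM final); secreted IL-1B measured by AlphaLISA after 16 hr, decreased signal indicating inhibition.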
TDP1 cell CPT: qHTS for Inhibitors of human tyrosyl-DNA phosphodiesterase 1 (TDP1): qHTS in cells in presence of CPT | Potency, µM (titrated, usually from 46.2 µM), for inactives: top-dose activity change, negative = growth inhibition, actives largely listed as inhibitors | hit rate 12% among 420,000 | chicken DT40 Tdp1-/-;hTDP1 cells + 20 nM CPT, ATP luminescence, 48 h; note: potency is the fitted concentration of half-maximal effect; nearly all actives have a fitted effect of over 55% in size
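Cell growth measured by CellTiter-Glo luminescence after a minimum 48 h, 37 C compound exposure with 20 nM CPT in Tdp1-knockout DT40 cells stably expressing hTDP1, seeded 400/well; qHTS titration format.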
HT1080NT lethal: qHTS for induction of synthetic lethality in tumor cells producing 2HG: qHTS for the HT-1080-NT fibrosarcoma cell line; Potency, µM (doses to about 46.1 µM), for inactives: top-dose activity, negative = less viability, usual class: cytotoxic; hit rate 1.6% among 360,000; AID 686970, 2013; HT-1080-NT fibrosarcoma viability, CellTiter-Glo ATP luminescence, 48 h;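 note: NT is the 2HG producing partner of a matched IDH1 knockdown line; potency is the fitted concentration of half-maximal effect; 0% = DMSO-treated cells and -100% = media-only wells without cells; nearly all actives have a fitted effect of over 55% in size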
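Viability of the 2HG-overproducing fibrosarcoma line after 48 hours of compound exposure at 37 degrees C was determined by luminescence with CellTiter-Glo, and concentration-effect curves were then fitted and categorized.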
DT40 TDP1 no CPT: qHTS for Inhibitors of human tyrosyl-DNA phosphodiesterase 1 (TDP1): qHTS in cells in absence of CPT; DT40 Tdp1-/- hTDP1 cells, no CPT, ATP luminescence, 48 h; Potency, µM (top dose mostly 46.2 µM), for inactives: top-dose activity change, negative = growth inhibition, actives largely listed as inhibitors; hit rate 15% among 420,000; AID 686978, 2013; note: potency is the fitted concentration of half-maximal effect; nearly all actives have a fitted effect of over 55% in size
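Camptothecin absent (DMSO only). Human TDP1-complemented DT40 knockout cells, 400 cells/well, 37 °C for minimum 48 hr; ATP measured via CellTiter-Glo, 30 min dark incubation, luminescence.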
HT1080 IDH1KD tx: qHTS for induction of synthetic lethality in tumor cells producing 2HG: qHTS for the HT-1080-IDH1KD cell line | hit rate 2% among 360,000 | HT-1080 IDH1 knockdown viability, ATP luminescence, 48 h | Potency, µM (top dose mostly 46.1 µM), without a hit: at the top dose activity, negative = toxicity, hits mostly cytotoxic;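 note: potency is the fitted concentration of half-maximal effect; 0% = DMSO wells and -100% = cell-free medium wells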
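In this qHTS, HT-1080 cells depleted of IDH1 are exposed for 48 h at 37 °C to compound titrations. Toxicity is scored from CellTiter-Glo luminescence, with DMSO as full viability and medium alone as none.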
Starred values were filed as active, the others as inactive; ? = inconclusive; / = no result given; [ ] = another dose, or the depositor's remark. Unless noted, calls come from the whole dose curve; as a rule, active = well fitted curve in the direction sought with a large enough effect; inconclusive = small, poorly fitted or top-dose-only effect, or another doubt; inactive = no such curve, though single readings can be large; an effect the other way counts as inactive or inconclusive. Unless noted, % is set by controls: 0 for no effect and ±100 for the full control effect.

SMILES	IL-1B inflam inh	TDP1 cell CPT	HT1080NT lethal	DT40 TDP1 no CPT	HT1080 IDH1KD tx
Cc1cc(C)c(C(=O)/C=C/C=C/c2ccccc2)c(=O)[nH]1	-79.5*	-22.6%	-3.5%	-28.1%	-3.3%
CCOc1ccc(NC(=O)Nc2ccc3nccnc3c2)cc1	-13.1	?	-6.2%	14.6µM*	-9.2%
COc1cc(NC(=S)NCCC(c2ccccc2)c2ccccc2)c(OC)cc1Cl	-0.4	9.2µM*	-7.1%	18.4µM*	-0.2%
CC(=O)c1cccc(NC(=O)c2ccc3c(c2)OCO3)c1	-8.0	?	3.2%	?	0.0%
Cc1ccnc(NS(=O)(=O)c2ccc(NC(=O)c3cc(=O)c4ccc(C)c(C)c4o3)cc2)n1	/	-25.4%	/	?	/
O=C(Cc1cccc(NC(=O)C2CCN(S(=O)(=O)c3cccc([N+](=O)[O-])c3)CC2)c1)Nc1cccc(C(=O)N2CCCCC2)c1	-11.6	-21.1%	-2.9%	-11.5%	-2.8%
CC(C)C(=O)N1CCN(c2ccc(NC(=O)c3ccc4c(c3)OCCO4)cc2)CC1	8.6	4.4%	?	0.5%	?
C#CCOCCOCCOCCNc1nc(OC)nc(N2CCN(C(=O)[C@H](CCC(=O)O)n3cc(C(N)CO)nn3)CC2)n1 (stereo partly specified)	16.0	1.3%	7.0%	6.1%	6.1%
CCOC(=O)CCCNC(=O)COC(=O)c1cccc(F)c1	-3.6	5.4%	-9.4%	?	18.3%
Cc1ccc(C2CCN(C(=O)Nc3ccc(Cl)c(Cl)c3)C2)cc1 (stereo unspecified)	/	?	/	25.9µM*	/
COc1ccc(OCC(=O)N2CCN(c3cccc(Cl)c3)CC2)cc1	-5.2	?	-0.7%	?	-2.3%
Cc1cccn2c(=O)c3cc(C(=O)NCCN4CCOCC4)c(=N)n(CCN4CCOCC4)c3nc12	-27.1	-1.6%	11.6%	-21.2%	0.3%
CC1(C)N=C(c2ccc(F)cc2)C(=O)N1CC(=O)Nc1ccccc1Cl	/	?	/	16.4µM*	/
CC(Oc1ccc(Cl)cc1Cl)C(=O)Nc1ccc(N2CCN(C)CC2)cc1 (stereo unspecified)	-26.6	?	?	18.4µM*	?
COc1ccc(C(=O)Nc2ccccc2C(=O)Nc2cc(C)ccn2)cc1	-22.6	?	?	18.4µM*	?
CC1CC(C)CN(C(=O)c2ccc(S(=O)(=O)N3CCCCC3)cc2)C1 (stereo unspecified)	-7.2	-4.7%	-1.8%	-21.4%	-2.3%
O=C1Nc2ccccc2C1=Nc1ccc2[nH]c3ccccc3c2c1	?	?	1.3%	-4.9%	8.3%
COc1cccc(/C=C/C(=O)Nc2ccc3nc4n(c(=O)c3c2)CCCC4)c1OC	-10.3	20.6µM*	?	18.4µM*	?
O=C(CSc1nnc2sc3ccccc3n12)c1ccco1	8.6	-1.6%	1.0%	-12.5%	0.0%
CC(C)(C)NS(=O)(=O)c1ccc(OCC(=O)NCc2ccco2)cc1	6.4	4.6%	-1.3%	5.3%	-8.6%
COC(=O)/C=C/c1ccsc1NC(C)=O	8.7	-1.5%	20.5%	-4.9%	19.0%
Cc1nc2ncnn2c(N2CCN(S(=O)(=O)c3ccc(Br)cc3)CC2)c1C	39.0	?	6.8%	4.61µM*	6.7%
CCNC(=O)CN(c1ccc(F)cc1)S(=O)(=O)c1ccc2c(c1)OCCO2	2.1	0.7%	0.0%	2.4%	-3.9%
CCN(CC)c1ccc(-c2n[nH]c(=S)n2-c2ccccc2C)cc1	42.8	20.6µM*	-18.4%	18.4µM*	-8.1%
Cc1cc(C(=O)COc2ccccc2C#N)c(C)n1C1CC1	-6.1	?	-11.0%	?	-9.0%
SMILES	IL-1B inflam inh	TDP1 cell CPT	HT1080NT lethal	DT40 TDP1 no CPT	HT1080 IDH1KD tx
O=C(CN(c1ccccc1)S(=O)(=O)c1ccccc1)Nc1ccccc1C(=O)NCc1ccco1	0.0	?	-2.5%	16.4µM*	-5.0%
COc1ccc(NC(=O)N2CCC3(CC2)CCN(C(=O)c2cccc(F)c2)CC3)cc1	/	3.9%	/	-23.3%	/
S=C(NCc1ccco1)Nc1cc(Cl)c(Cl)cc1Cl	-51.8*	?	?	?	?
O=C(NCCc1ccccn1)C1CC12CCN(C(=O)c1c(F)cccc1Cl)CC2 (stereo unspecified)	/	7.3%[9.04 µM]	/	-5.6%	/
CC(NC(=O)Nn1cnnc1)(C(F)(F)F)C(F)(F)F	9.8	4.7%	0.2%	6.9%	29.4%
CSc1ccc2nnc(-c3ccc(C)cc3)n2n1	/	?	/	11.2µM*	/
O=S1(=O)C=CC(Nc2cccc(Cl)c2)C1 (stereo unspecified)	-89.4*	-13.6%	10µM*	-18.4%	?
O=c1oc(-c2ccc([N+](=O)[O-])cc2)nc2ccc(O)cc12	-67.7*	-1.9%	0.0%	-16.0%	-3.2%
O=C(CCC1CCCC1)Nc1ccc(C(=O)NCc2cccnc2)cc1	-10.6	14.6µM*	5.17µM*	?	6.51µM*
CCCCNC(=O)N1CCN(c2ccnc3cc(Cl)ccc23)CC1	-22.3	20.6µM*	-2.5%	13µM*	3.2%
CCOC(=O)N1CCC(N(CCN(C)C)C(=S)Nc2cccc(Cl)c2)CC1	-28.5	?	2.1%	0.8%	1.8%
C[C@H](NC(=O)[C@H](Cc1ccccc1)n1c(=O)[nH]c2ccccc2c1=O)C(=O)N1CCC(C(=O)O)CC1	14.0	-9.9%	0.0%	-4.1%	5.3%
COc1ccc(-c2cc(=O)oc3c(C)c(OC(C)C(=O)Nc4ccc(CN5CCOCC5)cc4)ccc23)cc1 (stereo unspecified)	-20.0	?	-25.1%	?	?
CC(C)(C)c1ccc(Cn2nnc3c(=O)[nH]c(C4CCN(C(=O)Cc5cccs5)CC4)nc32)cc1	-28.5	?	?	20.6µM*	?
O=C(Nc1c(Br)cc2c(c1Br)Cc1ccccc1-2)C(Cl)Cl	29.0	5.2%	6.5%	7.4%	10.5%
Cc1ccc(S(=O)(=O)N2CCCC(C(=O)N3CCN(c4ccccc4)CC3)C2)cc1 (stereo unspecified)	0.0	18.4µM*	13.5%	18.4µM*	10.1%
COc1c2ccccc2nc2ccccc12	7.0	?	-9.5%	?	-9.2%
Cc1ccc(CN2CCN(CC(=O)N=Nc3c(O)[nH]c4ccccc34)CC2)cc1	-2.0	?	-14.4%	14.6µM*	-23.6%
CCOC(=O)c1ccccc1NC(=O)N1CCC(N2CCN(Cc3ccccc3)C(=O)C2=O)CC1	/	-10.4%	/	-27.6%	/
O=S(=O)(/N=C(/c1ccccc1)N1CCOCC1)c1ccc(F)cc1	-6.4	0.7%	1.5%	11.1%	14.7%
